From PubChem BioAssay (NCATS) come the findings set out here.

Experiment [1] deals with Zika virus NS2B-NS3 protease (linked). Description: 384 well plate NINDS AMC confirmatory qHTS for Zika virus inhibitors (AID 1347163). Also: nearly all actives have a fitted effect of over 50% in size. Also: potency is read from the fitted curve at half-maximal effect.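 As to activity change, negative = inhibition: linked protease at 5 30 or 60 nM final depending on run; fluorescence of AMC released from Ac-VKTGKR-AMC peptide cleaved by the protease; top concentration of the series differs between compounds.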 In a few lines: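 Linked NS2B-NS3 protease (final 5 nM, 30 nM or 60 nM) was preincubated with compounds (final up to 1 mM) for ~15 minutes. Ac-VKTGKR-AMC substrate (final 30 microM) then reacted for 25 minutes at room temperature in the dark. Fluorescence (ex 355/em 460 nm) was normalized to no-enzyme and no-inhibitor controls.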

Experiment [2] concerns Zika virus NS2B-NS3 protease (linked construct). Description: 384 well plate NINDS Rhodamine confirmatory qHTS for Zika virus inhibitors (AID 1347164). Also: nearly all actives have a fitted effect of over 65% in size. Also: potency is read from the fitted curve at half-maximal effect. As to activity change, negative = inhibition: top concentration of the series differs between compounds. In a few lines: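 Compounds are incubated about 15 minutes with linked protease (5, 30 or 60 nM final). Rhodamine 110-tagged Ac-LKRR substrate (10 microM final) is added and fluorescence measured after 25 minutes.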
A short description of experiment [3]: Vero cells viability qHTS for Zika virus inhibitors (AID 1347167). The method in brief:
(§1)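 Compounds were tested in concentration series on cells grown in DMEM containing 4% FBS. After 24 to 48 hours, cellular ATP was measured by luminescence with CellTiter Glo.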

Experiment [4] is described as follows: HepG2 cells viability qHTS for Zika virus inhibitors (AID 1347168). Also: potency is read from the fitted curve at half-maximal effect. The method in brief:
as §1

Experiment [5] can be described thus: qHTS to identify inhibitors of the type 1 interferon - major histocompatibility complex class I in skeletal muscle: primary screen against the NCATS Mechanism Interrogation Plate v5.0 (MIPE) Libary (AID 1347411). Also: nearly all actives have a fitted effect of over 65% in size. Also: potency is read from the fitted curve at half-maximal effect. In a few lines: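 Luminescence from HiBiT-tagged endogenous HLA-B*08:01 served as the MHC class I read-out. CRISPR-engineered C25cl48 human myoblasts received 4.0 ng/ml IFN-beta plus compound for 24 hrs, with an 11-point, 1:3 series topping at 46 uM final.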

Experiment [6] deals with Calcium and integrin-binding protein 1 (Homo sapiens) (UniProt Q99828). Nature of the experiment: Primary qHTS for Identification of Calcium Integrin Binding Protein 1 (CIB1) Competitor (AID 1508620).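 Also: GST tagged CIB1 binding a fluorescein labelled alphaIIb integrin peptide tracer; top concentration of the series differs between compounds.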 In a few lines:
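CIB1-GST (1 uM final) and compound incubated 15 min at room temperature before adding FITC-alphaIIb peptide tracer (100 nM final). Competition for binding read by fluorescence polarization (ex 480, em 540) after another 15 min at room temperature.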

For experiment [7], the system named is Zika virus NS2B-NS3 protease (linked construct). Description: Primary screen NINDS Rhodamine qHTS for Zika virus inhibitors (AID 1347160). Also: nearly all actives have a fitted effect of over 55% in size. Also: potency is read from the fitted curve at half-maximal effect. The method in brief:
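Purified NS2B-NS3 protease with the NS2B hydrophilic domain joined by a flexible linker (25 nM) in 10 mM Tris-HCl pH 8.0, 0.01% Tween 20, preincubated 15 min at RT with compound; Rhodamine110 peptide substrate 1.5 µM; fluorescence change over 15 min; 4-parameter Hill fit.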

Experiment [8] in a line: Tertiary RLuc qRT-PCR qHTS assay for Zika virus inhibitors (AID 1347169). Also: nearly all actives have a fitted effect of over 55% in size. Also: potency is read from the fitted curve at half-maximal effect. As to activity change, negative = inhibition: top concentration of the series differs between compounds. The method in brief: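 Orthogonal cell-based infection assay using recombinant ZIKV-RLuc (Cambodian) in Vero cells; compound added prior to virus at MOI 1-2. Incubation lasts 48-72 hrs at 37 degrees C before live-cell Renilla substrate is added and luminescence measured.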
Experiment [9] can be described thus: qHTS to identify inhibitors of the type 1 interferon - major histocompatibility complex class I in skeletal muscle: primary screen against the NCATS Pharmaceutical Collection (AID 1347407).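 Also: luminescence of HiBiT knocked into endogenous HLA-B as interferon-induced MHC class I level.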 The method in brief: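 Cells were seeded with 4 ng/ml IFN-beta, incubated 1 h, then dosed with compounds over eight 1:5 steps up to 46 uM final. After 24 h at 37 C, HiBiT lytic reagent was added and luminescence read after 10 min lysis in the dark.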

For experiment [10], the target named is Protein phosphatase 1D (Homo sapiens) (UniProt O15297). Description: RapidFire Mass Spectrometry qHTS Assay for Modulators of WT P53-Induced Phosphatase 1 (WIP1) (AID 1347424).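 Also: amount of dephosphorylated VEPPL-S-QETFS peptide product formed by WIP1; series mostly up to about 63 µM.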 In a few lines: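 10 nM WIP1 + cpd, 1 h RT; + 2 uM VEPPL-pS-QETFS, 5 min RT; stop 0.5% formic acid; labelled product standard 1 uM; RapidFire MS. Buffer 50 mM Tris pH 7.5, 30 mM MgCl2, 1 mM TCEP.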
Sequence of Protein phosphatase 1D (Homo sapiens) (O15297 whole entry, looked up): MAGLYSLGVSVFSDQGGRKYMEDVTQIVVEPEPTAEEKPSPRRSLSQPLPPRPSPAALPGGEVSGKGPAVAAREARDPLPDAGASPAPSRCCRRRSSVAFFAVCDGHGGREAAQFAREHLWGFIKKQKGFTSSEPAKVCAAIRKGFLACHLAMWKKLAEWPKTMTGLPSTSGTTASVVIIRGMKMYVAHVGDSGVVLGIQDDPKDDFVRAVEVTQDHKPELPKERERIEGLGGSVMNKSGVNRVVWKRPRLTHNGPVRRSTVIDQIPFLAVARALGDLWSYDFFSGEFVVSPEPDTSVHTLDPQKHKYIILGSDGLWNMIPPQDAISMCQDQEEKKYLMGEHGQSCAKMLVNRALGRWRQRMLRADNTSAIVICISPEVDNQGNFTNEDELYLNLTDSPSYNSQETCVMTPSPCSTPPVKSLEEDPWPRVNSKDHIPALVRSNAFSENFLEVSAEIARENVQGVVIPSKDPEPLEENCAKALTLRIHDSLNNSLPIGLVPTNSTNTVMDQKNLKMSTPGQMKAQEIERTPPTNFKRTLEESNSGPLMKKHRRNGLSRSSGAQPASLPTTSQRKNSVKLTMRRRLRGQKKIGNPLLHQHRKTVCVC

Experiment [11] has the same target. Description: Rhodamine-PBP qHTS Assay for Modulators of WT P53-Induced Phosphatase 1 (WIP1) (AID 1347425). In a few lines:
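WIP1 (5 nM final) was preincubated with compound for 1 hour at room temperature. It then dephosphorylated 10 uM VEPPL-pS-QETFS peptide in Tris-HCl pH 7.5 with 30 mM MgCl2. Released Pi was detected by 10 uM Rh-PBP fluorescence (ex 525/em 598 nm) read at 1-min intervals for 11 min, as delta f1 - f0.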

The nature of experiment [12]: Primary qHTS for inhibitors of La Crosse Virus (LACV) - induced cell death in SH-SY5Y cells (AID 1508616).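 Also: top concentration of the series differs between compounds; higher means more rescue of cells from virus-induced death.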 In a few lines: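 Protection against LACV-induced cell death is scored in SH-SY5Y cells exposed to compounds and virus (0.01 MOI) for 6 days. Data normalized to virus-infected DMSO wells and virus-free DMSO wells.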
The nature of experiment [13]: Counterscreen qHTS for small molecule stabilizers of the endoplasmic reticulum resident proteome: GLuc-NoTag assay (AID 1508627). Also: series mostly up to about 76 µM. In a few lines: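 Luminescence of Gaussia luciferase secreted into the medium (coelenterazine, 0.07x final, unlysed cells) was the read-out. Human SH-SY5Y neuroblastoma cells constitutively secreting untagged GLuc received compound for 19 h, then 100 nM thapsigargin for 4 h.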

Experiment [14] can be described thus: Confirmatory qHTS for small molecule stabilizers of the endoplasmic reticulum resident proteome: Secreted ER Calcium Modulated Protein (SERCaMP) assay (AID 1508628). Also: series mostly up to about 76 µM; nearly all actives have a fitted effect of over 40% in size. In a few lines: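 SH-SY5Y cells stably expressing GLuc-SERCaMP, treated 16 h with compound (primary 1.53, 7.67, 38.3 uM; confirmation 11 concentrations, up to 76.6 uM), then 100 nM thapsigargin for 4 h. Secreted Gaussia luciferase in medium read by coelenterazine luminescence.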

Records with an inconclusive call do not appear. Where a call stands in place of a potency, no number is given. A number with no mark means an inactive call. Calls of active or inactive are those of the source. Calls follow the shape of the dose curve; as a rule, active = well fitted curve in the direction sought with a large enough effect; inconclusive = small, poorly fitted or top-dose-only effect, or another doubt; inactive = no such curve, though single readings can be large; an effect the other way counts as inactive or inconclusive.

Sequence of Calcium and integrin-binding protein 1 (Homo sapiens) (Q99828 whole entry, looked up): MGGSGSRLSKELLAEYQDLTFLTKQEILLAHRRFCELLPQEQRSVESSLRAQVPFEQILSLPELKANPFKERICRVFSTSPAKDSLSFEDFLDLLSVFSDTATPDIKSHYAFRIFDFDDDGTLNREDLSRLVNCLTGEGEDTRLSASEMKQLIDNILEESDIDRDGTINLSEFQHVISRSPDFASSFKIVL

Turning to `C[C@@]12O[C@@H](C[C@]1(O)CO)n1c3ccccc3c3c4c(c5c6ccccc6n2c5c31)CNC4=O`, the Potency entry in [1], in experiment [2] and in experiment [3] was “inactive” each time. In addition, the Potency in experiment [4] was 16.5 µM (active); in [5] it was 0.739 µM (active). Further, the result in experiment [6] was inactive.
`Cc1cnc(-c2cnc(NCCNc3ccc(C#N)cn3)nc2-c2ccc(Cl)cc2Cl)[nH]1`: in experiment [7], the Potency entry was “inactive”. Besides, in [6], the result was inactive.
As for `CCc1c2c(nc3ccc(O)cc13)-c1cc3c(c(=O)n1C2)COC(=O)[C@]3(O)CC`, the Potency was 0.0658 µM (active) in experiment [8] and 1.17 µM (active) in [5]. Further, in experiment [6], the outcome was inactive.
On to `O=C(Cc1ccc(-c2ccc(OCCN3CCOCC3)cc2)cn1)NCc1ccccc1`, for which the Potency entry in experiment [7] is “inactive”. The outcome in [6] was inactive.
For `C[C@]1(CO)CN(c2cc(C(=O)Nc3ccc4c(c3)-c3c(c(C(N)=O)nn3-c3ccc(F)cc3)CC4)c(Cl)cn2)C[C@@]1(C)CO`, in [7], the Potency result was “inactive”. In addition, in experiment [6], the outcome was inactive.
With `COc1cc2c(Oc3ccc(-c4cnc(Nc5ccc(F)cc5)n(C)c4=O)cc3F)ccnc2cc1OCCCN1CCOCC1`, the Potency entry in [7] is “inactive”. Besides, the result in experiment [6] was inactive.
As for `COc1cc2c(Nc3ccc(NC(=O)c4ccccc4)cc3)ncnc2cc1OCCCN1CCOCC1`, the Potency result in [7] is “inactive”. Moreover, the result in [6] was inactive.
On to `CC(C)(O)c1cc2nc(-c3cnc(N)nc3)nc(N3CCOCC3)c2s1`, for which the Potency entry in [7] was “inactive”. The outcome in experiment [6] was inactive.
For the compound `Cc1cn2c(-c3cn[nH]c3)cnc2c(Nc2ccc(C(=O)N3CCNCC3)cc2F)n1`, the Potency result in [7] is “inactive”. Also, the outcome in [6] was inactive.
Take `CC(C)c1ccccc1Cc1cc(C(=O)Nc2ccc(S(=O)(=O)c3ccccc3C(C)(C)C)cc2)c(O)c(O)c1O`: the figures for the Potency in experiment [1] and in [2] were 2.24 µM (active) and 1.58 µM (active), respectively. The Potency result in experiment [3], in experiment [4] and in experiment [8] was “inactive” in each case.
Take `COc1c(OCCCN2CCOCC2)ccc2c3n(c(=NC(=O)c4cnc(N)nc4)nc12)CCN3`: in [7], the outcome was “inactive [at 10.7 µM]”. For the same compound, in [6], the outcome was inactive.
With `CC(O)C1C(=O)N2C(C(=O)O)=C(SC3CNC(C(=O)N(C)C)C3)C(C)C12` (stereo unspecified), the Potency entry in experiment [7] was “inactive”. Further, the result in [6] was inactive.
Consider `CC(C)c1cc(C(=O)N2Cc3ccc(CN4CCN(C)CC4)cc3C2)c(O)cc1O`, for which, in experiment [7], the Potency result was “inactive”. Besides, the outcome in experiment [6] was inactive.
In the case of `CC(=O)SC[C@@H](C)C(=O)N1CCC[C@H]1C(=O)N[C@@H](Cc1ccccc1)C(=O)O`, the call in experiment [9], in experiment [11], in experiment [12], in [6] and in experiment [14] was inactive. In addition, the Potency entry in [5], in experiment [10] and in [13] was “inactive” in each case.
On to `COC(=O)Nc1nc2ccc(C(=O)c3ccc(F)cc3)cc2[nH]1`, for which the Potency result in experiment [7] was “inactive”. Moreover, the result in [6] was inactive.
`O=c1[nH]nc(Sc2ncc([N+](=O)[O-])s2)n1-c1ccc2c(c1)OCCO2`: the Potency in experiment [5] is 6.58 µM (active).
On to `Cc1cc(N2CCOCC2)cc2[nH]c(-c3c(NC[C@@H](O)c4cccc(Cl)c4)cc[nH]c3=O)nc12`, for which the Potency entry in experiment [1] and in [3] was “inactive” each time. In [6], the result was inactive.
Regarding `Cc1nc2ccc(CN(C)c3ccc(C(=O)N[C@@H](CCC(=O)O)C(=O)O)s3)cc2c(=O)[nH]1`, the result in experiment [9], in [11], in [12] and in experiment [6] was inactive. Moreover, the Potency result in experiment [5] and in experiment [10] was “inactive” throughout.
As for `CCN(CC)CCNC(=O)c1ccc2nc(-c3ccccc3)c(-c3ccc(CN4CCC(n5c(=O)[nH]c6ccccc65)CC4)cc3)nc2c1`, the Potency in experiment [5] is 6.58 µM (active).
As to `NC(=O)Nc1cc(-c2cccc(F)c2)sc1C(=O)N[C@H]1CCCNC1`, the Potency result in experiment [7] is “inactive”. Also, in experiment [6], the outcome was inactive.
For the compound `Cc1c(C)n(Cc2ccc(-c3ccccc3C(=O)O)cc2)c2ccc(C(=O)N[C@@H](C)c3ccc([N+](=O)[O-])cc3)cc12`, the values for the Potency in experiment [1] and in experiment [2] were 112 µM (active) and 22.4 µM (active), respectively. Also, the Potency result in experiment [3], in [4] and in experiment [5] was “inactive” each time.
On to `CCNC(=O)Nc1ccc2ncc(Nc3ccc(C)cc3)nc2n1`, for which the Potency in experiment [7] was 35.5 µM (active). Moreover, the result in [6] was inactive.
Take `COc1cc2c(cc1-c1c(C)noc1C)ncc1[nH]c(=O)n([C@H](C)c3ccccn3)c12`: the Potency in [8] was 0.37 µM (active). Besides, the result in experiment [6] was inactive.
In the case of `O=C(Nc1nc2cccc(-c3ccc(CN4CCS(=O)(=O)CC4)cc3)n2n1)C1CC1`, in experiment [7], the Potency entry was “inactive”. The outcome in experiment [6] was inactive.
Turning to `CN(C)Cc1c(C(=O)NCCOc2ccc(C(=O)NO)cc2)oc2ccccc12`, the Potency entry in [7] was “inactive”. Moreover, the outcome in [6] was inactive.
With `C=CC(=O)Nc1cc2c(Nc3ccc(F)c(Cl)c3)ncnc2cc1OCCCN1CCOCC1`, in [10], the Potency result was “inactive”. Besides, the compound was classed as inactive in [11].
In the case of `COC(=O)C1=C(C)NC(C)=C(C(=O)OCCN2CCN(C(c3ccccc3)c3ccccc3)CC2)C1c1cccc([N+](=O)[O-])c1` (stereo unspecified), the Potency entry in [10] is “inactive”. The outcome in experiment [11] and in [12] was inactive.
For `C[C@]12CC[C@H](O)CC1=CCC1C2CC[C@]2(C)C(n3cnc4ccccc43)=CCC12` (stereo partly specified), the Potency result in [5] was “inactive”. Further, the outcome in experiment [6] was inactive.
With `COc1ccc(CC2c3cc(OC)c(OC)cc3CC[N+]2(C)CCC(=O)OCCCCCOC(=O)CC[N+]2(C)CCc3cc(OC)c(OC)cc3C2Cc2ccc(OC)c(OC)c2)cc1OC` (stereo unspecified), the Potency result in experiment [5] is “inactive”. Besides, the activity change, negative = inhibition in [6] is -3.2% [at 6.45 µM].
In the case of `COCCn1c2c([n+](Cc3cnccn3)c1C)C(=O)c1ccccc1C2=O`, the Potency in [5] was 2.34 µM (active). Also, the outcome in experiment [6] was inactive.
